These results are taken from PubChem BioAssay (NCI).

Among the test systems are SK-MEL-2 melanoma; EKVX NSCLC; UO-31 renal; TK-10 renal; ACHN renal; CAKI-1 renal; A498 renal; CCRF-CEM leukemia; MOLT-4 leukemia.
What all share (assay): NCI-60 one-dose screen, 48 h (100 = growth as untreated, 0 = no growth, -100 = all killed)
Common to all, as to settings: 10 µM

SMILES strings stand for the structures. This is part of a sample that, as a whole, favours compounds with a hit. Of some 83,000 tested, about 20% had one in any assay.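 48-hour exposure, single concentration, 96-well plates; percent growth endpoint where 0 means no net growth. Active: below 10.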 Values without a mark were called inactive. Calls of active or inactive are those of the source.

Consider `CCOC(=S)Sc1ccc([N+](=O)[O-])cc1[N+](=O)[O-]`, for which the growth was 91.4% in the assay with SK-MEL-2 melanoma; 98% with EKVX NSCLC; 78.1% in the assay with UO-31 renal; 94% with TK-10 renal; 60.4% in the assay with ACHN renal; 29.9% in the assay on CAKI-1 renal. For the same compound, the values for the growth in the assay with A498 renal, in the assay with CCRF-CEM leukemia and in the assay on MOLT-4 leukemia were 88.2%, 14.4% and 48.5%, respectively.
With `O=C(O)CNS(=O)(=O)c1ccc(OCCOc2ccc(S(=O)(=O)NCC(=O)O)cc2)cc1`, the growth in the assay with SK-MEL-2 melanoma is 98.5%; in the assay on EKVX NSCLC, 102%; in the assay on UO-31 renal, 85.7%; in the assay with TK-10 renal, 92.7%; in the assay with ACHN renal it was 102%; in the assay on CAKI-1 renal it was 99.5%. Also, the values for the growth in the assay with CCRF-CEM leukemia and in the assay with MOLT-4 leukemia were 112% and 106%, respectively.
Consider `CCC(OC(=O)CC(C)C)c1ccccc1` (stereo unspecified), for which the growth with SK-MEL-2 melanoma is 100%; with EKVX NSCLC, 99.4%; with UO-31 renal, 95.1%; in the assay with TK-10 renal, 91.1%; with ACHN renal it was 104%; with CAKI-1 renal, 97.9%. In addition, the growth with CCRF-CEM leukemia is 104%; in the assay on MOLT-4 leukemia, 98.1%.
Consider `CCOC(=O)[C@@H](Cc1ccccc1)NC(=O)c1[nH]c2ccc(Cl)cc2c(=O)c1C`, for which the growth was 89% in the assay on SK-MEL-2 melanoma; 97.4% in the assay on EKVX NSCLC; 84.7% in the assay with UO-31 renal; 91.3% in the assay with TK-10 renal; 95.6% in the assay with ACHN renal; 86.6% with CAKI-1 renal. For the same compound, the growth is 143% with A498 renal, 74.4% in the assay on CCRF-CEM leukemia and 93.3% in the assay on MOLT-4 leukemia.
As for `CN(C)c1ccc2c(c1)OC(N)=C(C#N)C2c1ccc2c(c1)CCO2` (stereo unspecified), the growth in the assay on SK-MEL-2 melanoma was 32.1%; in the assay on EKVX NSCLC, 35.9%; with UO-31 renal it was 38.2%; in the assay on TK-10 renal it was 79.1%; with ACHN renal it was 37.4%; in the assay on CAKI-1 renal it was 37%. Further, the figures for the growth with A498 renal, with CCRF-CEM leukemia and in the assay on MOLT-4 leukemia were -9.63% (active), 28.7% and 34.5%, respectively.
For `NC(=O)C1CCCN(Cc2c[nH]c3ccccc23)C1` (stereo unspecified), the growth with SK-MEL-2 melanoma is 86.5%; with EKVX NSCLC it was 99.9%; in the assay on UO-31 renal it was 75.4%; with TK-10 renal it was 93.7%; in the assay with ACHN renal, 103%; in the assay on CAKI-1 renal, 94.4%. Moreover, the growth in the assay on A498 renal is 81%; in the assay on CCRF-CEM leukemia it was 106%; in the assay with MOLT-4 leukemia it was 99.2%.
Consider `O=C1CC(c2cccc(-c3cccnc3)c2)=Nc2ccc(Br)cc2N1`, for which the growth is 49.5% in the assay with SK-MEL-2 melanoma; 36.9% in the assay on EKVX NSCLC; 41.9% with UO-31 renal; -9.34% (active) in the assay with TK-10 renal; 27.5% in the assay with ACHN renal; 49.9% with CAKI-1 renal. Moreover, the growth is -4.26% (active) with A498 renal, 50.8% in the assay on CCRF-CEM leukemia and 27.1% in the assay on MOLT-4 leukemia.
Turning to `COC(=O)c1cnc2c(c1)Oc1ccc(Cl)cc1-c1cc(C)nn1-2`, the growth with SK-MEL-2 melanoma was 98.3%; in the assay with EKVX NSCLC, 71.2%; with UO-31 renal, 82.8%; with TK-10 renal it was 95.4%; in the assay on ACHN renal, 42.4%; in the assay on CAKI-1 renal, 57.8%. In addition, the growth was 99.2% in the assay with A498 renal, 121% in the assay with CCRF-CEM leukemia and 102% in the assay with MOLT-4 leukemia.
As for `COc1ccc(-c2nnc(SC/C(=N\O)c3ccccc3)o2)cc1`, the growth with SK-MEL-2 melanoma is 102%; in the assay on EKVX NSCLC, 95.8%; in the assay on UO-31 renal, 97.1%; in the assay with TK-10 renal, 107%; in the assay on ACHN renal, 101%; with CAKI-1 renal it was 95.1%. The values for the growth with A498 renal, in the assay on CCRF-CEM leukemia and with MOLT-4 leukemia were 80.8%, 88.9% and 80.4%, respectively.
`CC(=O)/C(=C\c1ccc(Cl)cc1)c1ccccc1`: the growth with SK-MEL-2 melanoma was 39.3%; with EKVX NSCLC, 32.9%; in the assay with UO-31 renal it was 52.2%; in the assay with TK-10 renal, 57.1%; with ACHN renal it was 29.6%; in the assay with CAKI-1 renal, 15.6%. For the same compound, the results for the growth with A498 renal, in the assay with CCRF-CEM leukemia and with MOLT-4 leukemia were 15.7%, 11.1% and 11.9%, respectively.
In the case of `Cc1noc(C)c1-c1ccc2nc(NC(=O)[C@H]3CCN(C#N)C3)cn2c1`, the growth is 74.1% in the assay on SK-MEL-2 melanoma; 94% in the assay on EKVX NSCLC; 66.9% with UO-31 renal; 81.2% with TK-10 renal; 65.3% with ACHN renal; 74.4% in the assay on CAKI-1 renal. Besides, the growth in the assay with CCRF-CEM leukemia is 105%; with MOLT-4 leukemia it was 95.9%.
As for `CCN(CCCNC(=O)Cc1cc(=O)oc2cc(N(C)C)ccc12)CCNc1ccnc2cc(Cl)ccc12`, the growth was 117% with SK-MEL-2 melanoma; 99.8% in the assay on EKVX NSCLC; 84.7% in the assay on UO-31 renal; 87.4% with TK-10 renal; 78.6% in the assay on ACHN renal; 106% in the assay on CAKI-1 renal. The growth was 53.9% in the assay with CCRF-CEM leukemia and 44.4% with MOLT-4 leukemia.
For `O=S(=O)(NCCO)c1ccc(OCCOc2ccc(S(=O)(=O)NCCO)cc2)cc1`, the growth in the assay on SK-MEL-2 melanoma is 100%; with EKVX NSCLC, 99.1%; with UO-31 renal, 81.9%; with TK-10 renal, 99.5%; with ACHN renal it was 101%; with CAKI-1 renal, 94.2%. The results for the growth in the assay with A498 renal, in the assay on CCRF-CEM leukemia and with MOLT-4 leukemia were 86.1%, 102% and 99.6%, respectively.
For `Cc1c(C(=O)N[C@H](CO)Cc2ccccc2)[nH]c2ccc(Cl)cc2c1=O`, the growth with SK-MEL-2 melanoma is 95.7%; with EKVX NSCLC it was 94.4%; with UO-31 renal, 98.2%; with TK-10 renal it was 94.5%; in the assay with ACHN renal, 101%; with CAKI-1 renal, 94.8%. Also, the growth in the assay with A498 renal was 98%; with CCRF-CEM leukemia, 94.8%; in the assay with MOLT-4 leukemia, 92.2%.
Consider `CNC(=O)c1cc(Oc2ccc(NC(=O)Nc3ccc(Cl)c(C(C)(C)C)c3)c(F)c2)ccn1`, for which the growth in the assay with SK-MEL-2 melanoma is 44.2%; in the assay with EKVX NSCLC, 29.9%; with UO-31 renal it was 41.6%; with TK-10 renal it was 54.8%; in the assay on ACHN renal, 31.5%; with CAKI-1 renal, 54.4%. For the same compound, the growth was 53.4% in the assay with A498 renal, 40.6% in the assay with CCRF-CEM leukemia and 36.6% with MOLT-4 leukemia.
